# Source: PubChem BioAssay
# Pf growth 96h: P. falciparum growth inhibition at 96 hours | P. falciparum luciferase reporter growth, 96 h | Potency, µM (titrated, usually from 28.7 µM), without a hit: at the highest dose activity change, negative = inhibition, usual class: inhibitors | actives 6.9% (n = 320,000) | AID 504834; note: potency is the fitted concentration of half-maximal effect; % is set by controls: 0 for no effect and ±100 for the full control effect
#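 96 h incubation, 37 C, 5% CO2, of luciferase-reporter P. falciparum-infected RBCs (2% hematocrit, 0.05% parasitemia final) with test compounds; endpoint luminescence.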
# Cycloheximide cs: counter-screen for Shiga toxin inhibitors: cycloheximide protein synthesis inhibition; cell reporter, cycloheximide protein synthesis inhibition counterscreen; max response, %; actives 12% (n = 300,000); AID 2314; in the data active = max response mostly above about 13%, no sharp cut-off; inactive = mostly below about 14%; note: read at 38.3 µM for the half of the compounds with a filed dose; 0% is about no effect
# Sm TGR block: S. mansoni TGR enzyme inhibition. Potency, µM (titrated, usually from 114 µM), inactives show at the top dose activity change, negative = inhibition, most hits filed as inhibitors. actives 3% (n = 360,000). purified TGR, DTNB reduction, TNB absorbance 405 nm; note: potency is the fitted concentration of half-maximal effect; % is set by controls: 0 for no effect and ±100 for the full control effect; nearly all actives have a fitted effect of over 60% in size
#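 Kinetic colorimetric format: TGR-catalysed, NADPH-driven DTNB reduction monitored via TNB absorbance. Enzyme dispensed at 20 nM; compound exposure 15 min at room temperature before reaction start.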
# Shiga toxin inh: inhibitors of Shiga toxin in Vero cells; Vero cells, Shiga toxin protein synthesis inhibition reporter; inhibition, % at 38.7 µM; actives 9.2% (n = 290,000); AID 2315; in the data active = inhibition mostly above about 28%, no sharp cut-off; inactive = mostly below about 43%; note: 0% is about no effect
# Pf growth 48h: inhibits P. falciparum growth in the first generation, 48 h; P. falciparum luciferase growth in erythrocytes, 48 h; Potency, µM (titrated, usually from 28.7 µM), for inactives: at the top dose activity change, negative = inhibition, hits mostly inhibitors; actives 5.9% (n = 310,000); AID 504832; note: potency is the fitted concentration of half-maximal effect; % is set by controls: 0 for no effect and ±100 for the full control effect
#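 Cell-based growth assay: transgenic P. falciparum expressing firefly luciferase, cultured in red cells within RPMI 1640 containing 0.5% w/v Albumax, 24 mM bicarbonate and gentamycin. A drop in luciferase activity indicates inhibition.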
# NS1 function inh: influenza NS1 inhibition | Potency, µM (doses to about 46.1 µM), for inactives: at the top dose activity, positive = more growth | actives 0.4% (n = 270,000); calls by dose curve; note: potency is the fitted concentration of half-maximal effect; actives are rising curves; nearly all actives have a fitted effect of over 50% in size
#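 A cell-based growth assay was used: compounds that relieve NS1-induced slow growth of budding yeast raise OD600. Assay medium was yeast nitrogen base with ammonium sulphate and -URA supplement, pH 6.0, with 2% galactose.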
# * marks the source's active call; other numbers are inactive results; ? = inconclusive; · = no result shown; ! = a repeat was not active; [ ] = remark or other dose. Most compounds without a hit are left out; they make up all but 21% or so of the library. Unless noted, calls come from the whole dose curve; as a rule, active = well fitted curve in the direction sought with a large enough effect; inconclusive = small, poorly fitted or top-dose-only effect, or another doubt; inactive = no such curve, though single readings can be large; an effect the other way counts as inactive or inconclusive.
SMILES,Pf growth 96h,Cycloheximide cs,Sm TGR block,Shiga toxin inh,Pf growth 48h,NS1 function inh
COc1ccc(OC)c(NC(=O)Nc2cccnc2)c1,-44%,2,3%,-8,-6%,-16%
CCN(CC)CCn1c(NC(=O)c2ccccc2O)nc2ccccc21,16%,26*,45µM*,·,-74%,-17%
COc1ccc(NC(=S)N/N=C2/CCCc3c(C)cc(C)cc32)cc1,-5%,2,-6%,-15,17%,4%
CC(=O)c1ccc(N2CCN(C(=O)C3CCCN(c4ncnc5c4nc4n5CCCCC4)C3)CC2)cc1 (stereo not drawn),?,-2,2%,-2,13µM*,-26%
C/C(=N/NC(=O)CNC(=O)c1cccc(F)c1)c1ccc2c(c1)CCCC2,17%,3,4%,-26,28%,-2%
O=C(NCCc1ccccc1)c1ccc2c(c1)N(Cc1ccc(F)cc1)C(=O)CS2,·,·,0%,·,·,·
Nc1c2c(nc3ccccc13)N(C1CCCCC1)CC2,2%,-4,-5%,-7,13µM*,-22%
COc1ccc(CCCC(=O)NCC(=O)N/N=C/c2cc(Cl)ccc2OC)cc1,1%,-2,1%,6,-3%,-3%
Nc1c2c(nc3ccccc13)CCN(Cc1ccccc1)C2,8.3µM*,15*,2%,5,?,-3%
c1ccc2nc(OCCN3CC3)ccc2c1,?,0,-19%,11,?,7%
COc1cc(OC)c2ccc(=O)oc2c1C(CCN1CCCC(C)C1)c1ccc2c(c1)OCO2 (stereo not drawn),10µM*,44*!,1%,124*!,9.3µM*,1%
CC(C)CNC(=O)c1ccc2c(c1)C(=O)N(Cc1ccco1)C2=O,-18%,2,-2%,·,-2%,-3%
O=C1c2ccccc2C(=O)N1c1nc(-c2cccs2)cs1,15µM*,8,-1%,10,50%,-93%
N#Cc1ccc(-c2csc(NNC(=O)c3ccc(Br)cc3)n2)cc1,2.9µM*,6,-13%,16,1.7µM*,29%
O=C1NC(=S)S/C1=C\c1ccc(SCc2ccco2)o1,-18%,2,1.3µM*,18,1%,-29%
Cc1nn(-c2c(Cl)cc(Cl)cc2Cl)c(=O)c2ccccc12,13µM*,6,17%,9,·,-112%
CCCNC(=O)/C(C#N)=C1\N=C(NC(=O)c2cccs2)c2ccccc21,?,-6,0%,-6,-3%,-11%
COc1cccc(CN2CCNC(=O)C2CC(=O)NCCN2CCCCC2=O)c1 (stereo not drawn),10µM*,1,?,-6,10%,14%
CN(C)c1ccc(NC(=O)c2cn(-c3ccccc3)nc2-c2cccs2)cc1,-19%,24,-16%,3,·,8%
CCN(CC)S(=O)(=O)c1ccc(C(=O)Nc2ccc3c(c2)OCCO3)cc1,?,20*,?,38,6.6µM*,-6%
O=C(Nc1ccccc1)c1cccc(N2C(=O)C3C4CC(C(Br)C4Br)C3C2=O)c1 (stereo not drawn),?,2,-16%,18,1.5µM*,-19%
O=C(CNS(=O)(=O)c1cccs1)Nc1ccc2c(c1)OCCO2,-15%,43*,0%,90*,65%,6%
Cc1nc(N2CCN(C)CC2)c2sc(=S)n(C)c2n1,9.3µM*,-4,1%,-12,·,-4%
Fc1ccccc1CCNc1c2c(nc3ncnn13)CCCC2,-15%,-3,1%,-2,-12%,1%
O=C(O)C1C2C=CC(O2)C1C(=O)NCCCn1ccnc1 (stereo not drawn),8%,-1,50µM*,-3,-4%,?
SMILES,Pf growth 96h,Cycloheximide cs,Sm TGR block,Shiga toxin inh,Pf growth 48h,NS1 function inh
CCOc1cc(-c2c(C#N)c(N)nc3c2CCc2ccccc2-3)ccc1O,-4%,-3,-15%,11,?,8%
Cc1nnc(SCC(=O)Nc2ccc(O)cc2)c2ccccc12,7%,11,-26%,-10,34%,-8%
Cc1ccc(S(=O)(=O)NNC(=O)c2cccc(O)c2)cc1,43%,-1,13%,-11,-2%,7%
CCN(CC(=O)Nc1ccc2c(c1)OCCO2)C(=O)c1ccc(S(=O)(=O)N(C)C)cc1,44%,·,6%,·,-7%,·
Cc1ccc2c(cnn2C(=O)CCCC(=O)NCc2ccc(F)cc2)c1,5%,11*,0%,26*,25%,-8%
O=C1/C(=C\Nc2ccc(Cl)cc2)CCN1c1ncccn1,224%,23*,16µM*,89*,203%,0%
CCOC(=O)c1ccc(N=C2C(=S)N(c3ccc(C(=O)OCC)cc3)C(=N)N2/N=C/c2ccccc2)cc1,10µM*,12,-14%,33*,?,13%
CCOc1ccc(CCNC(=O)C2CCN(S(=O)(=O)N3CC(C)CC(C)C3)CC2)cc1OCC (stereo not drawn),-12%,-5,-1%,-1,-19%,4%
COc1ccc(OC)c(C2C=C(C34CC5CC(CC(C5)C3)C4)NC(=S)N2)c1 (stereo not drawn),2.6µM*,0,-8%,-7,8.3µM*,18%
O=C(Nc1nc2c(s1)CCCC2)c1cc2n(n1)C(C(F)(F)F)CC(C1CC1)N2 (stereo not drawn),?,19*,6%,40,-29%,-4%
Nc1nc2c(c(=O)[nH]1)CN(Cc1ccccc1)CC2,10%,·,6%,·,-29%,·
O=C(OCCN1C(=O)c2ccccc2C1=O)c1cccc(OC(F)F)c1,24%[5.75 µM],-4,6%,16,16%,-13%
CCOC(=O)CSc1ccc(S(=O)(=O)N2CCC(C)CC2)cc1[N+](=O)[O-],274%,-3,-3%,-17,-6%,-6%
C=CCOC(=O)C1=C(C)NC(SCC(N)=O)=C(C#N)C1c1cccs1 (stereo not drawn),?,-4,-10%,-8,-14%,-4%
COc1ccc(C(=O)Nc2ccc(OCC(=O)N3CCOCC3)cc2)c(OC)c1OC,?,21*,5%,16,-6%,?
COc1ccc2c(c1)c1ncn(Cc3ccco3)c(=O)c1n2C,?,13,40µM*,-8,?,-39%
CCOC(=O)c1ccc2c(c1)C1C=CCC1C(C(=O)OCC)N2 (stereo not drawn),3%,1,32µM*,·,12µM*,19%
CC(=O)Nc1nc2c(C)c(Cl)ccc2s1,23%,-2,0%,-4,7%,-4%
COc1cc(CN2CC(=O)N(c3ccc(C)c(Cl)c3)C2=S)cc(OC)c1OC,-1%,2,1%,-1,2.1µM*,5%
CC(C)(C)c1ccc(CS(=O)CC(O)CO)cc1 (stereo not drawn),21%,-3,0%,-7,8%,11%
COc1cc(CNc2ccc3[nH]c(=O)[nH]c3c2)ccc1OCc1ccc(F)cc1,0%,31*,?,36*,-7%,18%
